Here are results for 14 compounds from PubChem BioAssay (NCI).

Compounds without any hit were thinned out: in the full panel of roughly 83,000, 20% have a hit.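 The test compound was applied at a single concentration to cells in 96-well plates for 48 hours, and percent growth was recorded.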 A number with no mark means an inactive call. Activity calls are given as the source filed them. Rule for the calls: active = growth percent below 10; inactive = the rest.

Experiment in all cases: NCI-60 one-dose screen, 48 h (100 = growth as untreated, 0 = no growth, -100 = all killed)
In one assay the test system is DU-145 prostate. Conditions: 10 µM unless noted.
In another assay the test system is K-562 leukemia. The settings on record: 10 µM unless noted.
Another assay relates to MALME-3M melanoma. Conditions: 10 µM unless noted.
For another assay, the system named is MDA-MB-231 breast. The settings on record: 10 µM unless noted.
A further assay deals with RXF 393 renal. Conditions: 10 µM unless noted.
Another assay concerns SF-268 CNS. The settings on record: 10 µM unless noted.
In another assay the test system is SF-295 CNS. The settings on record: 10 µM unless noted.
The test system of a further assay is SF-539 CNS. Conditions: 10 µM unless noted.
Another assay has as its system UACC-257 melanoma. Conditions: 10 µM.
Another assay relates to M14 melanoma. The settings on record: 10 µM unless noted.

Take `O=c1oc2ccc(-c3ccc(F)cc3F)cc2c(=O)n1-c1ccc(F)c(F)c1`: the growth in the assay on DU-145 prostate is 17.5%; in the assay on K-562 leukemia, 10.8%; in the assay with MALME-3M melanoma, -14.6% (active); in the assay with MDA-MB-231 breast, 7.85% (active); in the assay with RXF 393 renal, -28.4% (active); in the assay on SF-268 CNS, 13.7%. Besides, the growth in the assay on SF-295 CNS was -12.6% (active); in the assay on SF-539 CNS, 11.9%; with UACC-257 melanoma, -14.9% (active).
Take `CCC(CC)N1C(=O)/C(=c2\sc3n(c2=O)C2C(NN=3)N(CC)C(=O)N2CC)c2ccccc21` (configuration not stated): the growth is 7.43% (active) in the assay on DU-145 prostate; 9.31% (active) with K-562 leukemia; 70% with MALME-3M melanoma; 32.8% in the assay on MDA-MB-231 breast; 9.61% (active) in the assay on RXF 393 renal; 35.7% in the assay with SF-268 CNS. In addition, the growth in the assay on SF-295 CNS is 7.59% (active); with SF-539 CNS, 3.34% (active); in the assay on UACC-257 melanoma, 69.6%.
On to `ClC(Cl)c1nc(-c2cccs2)n2nc(-c3ccccc3)cc2n1`, for which the growth in the assay with DU-145 prostate was -24.3% (active); with K-562 leukemia, 27.9%; with MALME-3M melanoma it was 67.7%; in the assay on MDA-MB-231 breast, -26.9% (active); with RXF 393 renal, -73.2% (active); with SF-268 CNS, 6.38% (active). For the same compound, the figures for the growth in the assay on SF-295 CNS, with SF-539 CNS and in the assay on UACC-257 melanoma were -27.6% (active), -44% (active) and 16.3%, respectively.
`Nc1c(C(=O)c2ccccc2)sc2nc(-c3cnccn3)cc(-c3cccs3)c12`: the growth is 106% in the assay with DU-145 prostate; 99.4% with K-562 leukemia; 104% with MALME-3M melanoma; 92.7% in the assay with MDA-MB-231 breast; 108% with RXF 393 renal; 97.8% in the assay with SF-268 CNS. Besides, the growth is 105% with SF-295 CNS, 95.2% with SF-539 CNS, 103% in the assay with UACC-257 melanoma and 97.4% in the assay on M14 melanoma.
On to `NCCN1CCN(c2nc(-c3ccccc3)nc3nc(-c4ccccc4)oc23)CC1`, for which the growth was -79% (active) with DU-145 prostate; 6.56% (active) in the assay on K-562 leukemia; -68.8% (active) in the assay on MALME-3M melanoma; -74.5% (active) in the assay on MDA-MB-231 breast; 49.6% in the assay with RXF 393 renal; -64.7% (active) in the assay with SF-268 CNS. The growth in the assay on SF-295 CNS is -83.6% (active); in the assay with SF-539 CNS, -87.6% (active); in the assay with UACC-257 melanoma it was 93.4%.
Consider `COc1ccc(/C=N/Nc2nc(N/N=C/c3ccc(OC)cc3O)nc(N3CCOCC3)n2)c(O)c1`, for which the growth is 57.8% in the assay with DU-145 prostate; 28% with K-562 leukemia; 67.6% in the assay with MALME-3M melanoma; 70.3% in the assay on MDA-MB-231 breast; -16.2% (active) in the assay with RXF 393 renal; 53.8% in the assay with SF-268 CNS. Further, the figures for the growth in the assay with SF-295 CNS, in the assay with SF-539 CNS and in the assay on UACC-257 melanoma were 31.3%, 47.3% and 55.8%, respectively.
As to `N#Cc1c(NC(=O)c2ccccc2C(F)(F)F)sc2c1CCC(=O)C2`, the growth in the assay on DU-145 prostate was 33.8%; with K-562 leukemia, 10.9%; with MALME-3M melanoma, -17.3% (active); in the assay with MDA-MB-231 breast, 3.09% (active); with RXF 393 renal, -23.8% (active); in the assay on SF-268 CNS, 18.9%. Also, the growth in the assay on SF-295 CNS is 11%; with SF-539 CNS, -28.9% (active); in the assay on UACC-257 melanoma, -9.8% (active).
For `COc1ccc(N)cc1C(=O)Nc1cccc(-c2cc(=O)c3c(OC)c(OC)c(OC)cc3o2)c1`, the growth in the assay on DU-145 prostate was 59.1%; in the assay with K-562 leukemia, 46.6%; with MALME-3M melanoma, 89.4%; in the assay on MDA-MB-231 breast it was 60.2%; in the assay on RXF 393 renal it was 50.4%; in the assay on SF-268 CNS, 68.3%. The growth in the assay with SF-295 CNS was 63.8%; in the assay with SF-539 CNS it was 64.4%; in the assay with UACC-257 melanoma, 98.9%.
For `O=C(CSc1nnc(-c2ccc(Cl)cc2)n1-c1ccccc1)Nc1ccc(F)cc1`, the growth is 93% in the assay on DU-145 prostate; 92.4% in the assay on K-562 leukemia; 80.1% with MALME-3M melanoma; 49.4% with MDA-MB-231 breast; 82.9% in the assay with RXF 393 renal; 79.7% in the assay on SF-268 CNS. In addition, the growth in the assay with SF-295 CNS was 65.5%; in the assay with SF-539 CNS it was 60%; with UACC-257 melanoma, 98.8%.
Consider `CC(C)=CCc1c(O)c(CC=C(C)C)c2c(c1O)C(=O)C1=C[C@@H]3C[C@H]4C(C)(C)O[C@@](C/C=C(\C)C(=O)O)(C3=O)[C@@]14O2`, for which the growth in the assay with DU-145 prostate was -60.5% (active); with K-562 leukemia it was 5.16% (active); in the assay on MALME-3M melanoma, -19.3% (active); in the assay with MDA-MB-231 breast, 29.8%; in the assay with RXF 393 renal, -82.2% (active); with SF-268 CNS, 5.98% (active). Also, the growth in the assay with SF-295 CNS was -9.35% (active); in the assay with SF-539 CNS it was -77.5% (active); in the assay with UACC-257 melanoma it was -38.2% (active); in the assay on M14 melanoma it was 5.07% (active).
As for `CC(=O)c1sc(Nc2cccc(Nc3nc(C)c(C)s3)c2)nc1C`, the growth in the assay with DU-145 prostate was 45.4%; with K-562 leukemia, 40.9%; in the assay with MALME-3M melanoma, 69.8%; with MDA-MB-231 breast it was 80.7%; in the assay with RXF 393 renal it was 47%; in the assay with SF-268 CNS, 71.1%. Moreover, the growth is 86.5% in the assay with SF-295 CNS, 72.2% in the assay with SF-539 CNS, 88.7% with UACC-257 melanoma and 51.3% in the assay on M14 melanoma.
As to `COc1ccc(-c2nc3cc(Cl)c(Cl)cc3n2CC(=O)N=Nc2c(O)[nH]c3ccccc23)cc1`, the growth was -11.4% (active) in the assay with DU-145 prostate; 28.7% in the assay on K-562 leukemia; 35.9% in the assay with MALME-3M melanoma; 54.2% with MDA-MB-231 breast; -21.8% (active) with RXF 393 renal; 64.4% in the assay with SF-268 CNS. The growth was 79.4% in the assay with SF-295 CNS, 13.7% in the assay with SF-539 CNS, 95.7% in the assay on UACC-257 melanoma and 50.5% in the assay with M14 melanoma.
Consider `O=C1[C@@H]2Cc3c([nH]c4ccccc34)[C@H](c3c(Cl)cccc3Cl)N2C(=O)CN1C1CCN(Cc2ccccc2)CC1`, for which the growth with DU-145 prostate was 31.6%; with K-562 leukemia, -8.4% (active); in the assay on MALME-3M melanoma, 44.9%; in the assay on MDA-MB-231 breast, 55.4%; in the assay with RXF 393 renal it was 55.9%; in the assay with SF-268 CNS it was 52.5%. Moreover, the growth with SF-295 CNS was -79.4% (active); with SF-539 CNS, 70.3%; in the assay on UACC-257 melanoma it was 46.4%; with M14 melanoma, 23.3%.
Consider `O=C(CCCCCCN1CC(=O)N2[C@@H](c3cccc(Br)c3)c3[nH]c4ccccc4c3C[C@H]2C1=O)NO`, for which the growth with DU-145 prostate was 24.2%; with K-562 leukemia, 15.5%; with MALME-3M melanoma, 29.3%; in the assay on MDA-MB-231 breast it was 11.7%; in the assay with RXF 393 renal, -16.7% (active); in the assay on SF-268 CNS it was 24.9%. Also, the growth with SF-295 CNS is 15.6%; in the assay on SF-539 CNS it was 32.2%; in the assay on UACC-257 melanoma it was 44.9%; in the assay with M14 melanoma, 27.4%.
